Experimental findings from PubChem BioAssay AID485313 (National Center for Advancing Translational Sciences (NCATS), 2010) are described below.

About 7,600 (2.4%) of roughly 320,000 compounds were called active. About 3% were inconclusive and are not listed. The full list was thinned out, with actives kept by preference. Unmarked numbers belong to inactive results. The call rests on the fitted dose curve; in most records, active means well fitted activation curve with a large enough effect; inconclusive means small, poorly fitted or top-dose-only effect; inactive means no such curve, though single readings can be large or run the other way.
Potency means the concentration at half of the fitted maximal effect.

The test in a line: qHTS Assay for NPC1 Promoter Activators. Further: nearly all actives have a fitted effect of over 60% in size. On activation: % of control where 0% means no effect. Conditions: Huh7 NPC1 promoter luciferase reporter, 24 h; series mostly up to 9.22 µM; activation: at the top concentration. The gist of the method: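 Luminescence read-out of NPC1 promoter-driven luciferase in stably transfected Huh7 cells; compounds delivered in DMSO and left 24 h at 37C, 5% CO2, qHTS titration format.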
(In qHTS, concentration-response curves come from the screen itself.)
As for `Cc1ccc(NC(=O)C(c2ccccc2)N2CCN(C(=O)c3ccco3)CC2)cc1` (stereo not drawn), the “activation” value is -1.36%.
On the same count and under the same terms, to `O=S(=O)(NCc1ccccc1Br)c1ccccc1Br` belongs 0.992%.
Still for that read-out and setting: to `Cc1nc2sc(C(=O)c3ccccc3)c(N)c2c2c1CCCC2` belongs 27%; to `COc1ccc(C2=NN(C(=O)CSc3nnnn3C)C(c3ccco3)C2)cc1` (stereo not drawn), 1.31%.
On the same count and under the same terms, to `NC(=O)NC(CC(=O)NNC(=O)c1ccccn1)c1ccc(Cl)cc1` (stereo not drawn) belongs -0.18%.
With `O=C(COC(=O)c1cc(=O)[nH]c2ccccc12)NCc1cccc(Cl)c1`, the “activation” value is -1.99%.
The same measure, in the same setting: to `CCc1nnc(NC(=O)c2cc(S(=O)(=O)N3CCCCC3)ccc2C)s1` belongs -2.65%.
Regarding `C/C(=N\NS(=O)(=O)c1ccc(Br)cc1)c1cccs1`, the “activation” value was 0.595%.
Same read-out and setting: the same measure for `CCOc1ccc(NC(=O)CN(C)C(=O)CCSc2ccc(F)cc2)cc1OCC`: 2.17%; for `Nc1cc(N)nc(SCC(=O)Nc2cccc(S(=O)(=O)N3CCCCC3)c2)n1`: 0.484%; for `Cc1ccccc1Nc1nc(N)nc(CSc2nnc3ccccn23)n1`: 14.3%.
Same read-out and setting: to `O=C(COc1ccccc1O)NC1CCCC1` belongs -2.53%.
In the case of `COc1ccc(N2C(=O)c3ccccc3NC2c2ccc(OC)c(CN3CCOCC3)c2)cc1` (stereo not drawn), the Potency is 2.82 µM (active).
`OCC[C@H]1C[C@H](O)[C@@H](O)[C@]2(Cc3ccccc3CO2)O1`: the “activation” value was 3.77%.
The same measure, in the same setting: the same measure for `COc1ccc(Cn2c(O)c(/C=C3/C=CC=N3)c(=O)[nH]c2=O)cc1`: 3.01%.
For `Nc1ncc(-c2cc3ccccc3oc2=O)s1`, the Potency is 2.51 µM (active).
For `O=C(Nc1ccc(C2CC2(Cl)Cl)cc1)c1cccc([N+](=O)[O-])c1` (stereo not drawn), the Potency was 2 µM (active).
`Cc1cc(C)nc(N/N=C/c2c(C)oc3ccccc23)n1`: the “activation” value was -5.87%.
Same read-out and setting: to `CCc1nc(SCC(=O)NNC(=O)c2ccc(C)cc2)c2ccccc2n1` belongs 1.99%.
In the case of `Cc1ccc(NC(=O)CN(C)C(=O)c2cccc(S(=O)(=O)N3CCCC3)c2)cc1`, the “activation” value is -0.017%.
Same read-out and setting: to `O=C(Nc1cccc(C(=O)NC2CC2)c1)c1ccc(F)c(S(=O)(=O)N2CCOCC2)c1` belongs -1.39%.
The same measure, in the same setting: to `COc1ccc(C(=O)COC(=O)c2ccc([N+](=O)[O-])s2)cc1OC` belongs -2.25%.
`COc1ccc2[nH]c(C(=O)Nc3ccccc3Cl)cc2c1`: the “activation” value was -24.9%.
Still for that read-out and setting: to `C[C@@H]1NC(=O)[C@@]2(C)[C@@H](c3ccccc3)[C@H]3COc4ccccc4[C@@H]3N2C1=O` belongs -0.11%; to `CCCn1c(N)c(C(=O)CSc2nnc3n2CCCCC3)c(=O)[nH]c1=O`, 0.178%; to `COc1ccc(OCC(=O)Nc2nnc(-c3ccco3)s2)cc1`, -6.29%.
Take `CCN(CC)C(=O)c1nc[nH]c1C(=O)N(C)Cc1ccccc1`: the “activation” value is -3.28%.
On the same count and under the same terms, the same measure for `O=C(NC1CCCCCC1)c1cccnc1Sc1ccc(Cl)cc1`: -1.75%.
Regarding `COn1c(-c2ccc(Cl)cc2Cl)nc2ncccc21`, the “activation” value is -1.68%.
`O=C(Nc1cc(C(F)(F)F)ccc1Cl)c1cc2nc3c(c(C(F)(F)F)n2n1)CCCC3`: the Potency is 3.16 µM (active).
Still for that read-out and setting: the same measure for `COc1ccc2nc(NC(=O)NC3CCCCC3)sc2c1`: 3.16 µM (active).
For the molecule `O=C(NCc1cccnc1)c1cn(-c2ccccc2)nc1-c1cccs1`, the “activation” value is 15.3%.
On the same count and under the same terms, the same measure for `COc1ccc(S(=O)(=O)N(C)C)cc1NC(=O)CSc1ncccn1`: -2.73%; for `O=C(/C=C/c1ccccc1)Nc1nnc(SCC(=O)c2ccc3ccccc3c2)s1`: -0.211%; for `COc1ccc(C(=O)NCc2ccc(C)cc2)cc1S(=O)(=O)N1CCCC1`: -2.7%.
Regarding `C=CCNc1cnn(-c2ccc(C)cc2)c(=O)c1Cl`, the Potency is 2.82 µM (active).
As to `O=C(/C=C/c1ccc2c(c1)OCO2)NCc1cn2cc(Cl)ccc2n1`, the “activation” value was -5.97%.
As for `O=C(CSc1nc2ccccc2[nH]1)c1cccs1`, the Potency was 1.26 µM (active).
As for `COc1ccccc1S(=O)(=O)NCc1ccc(C(=O)N(C)Cc2ccc(F)cc2)cc1`, the “activation” value is -1.39%.
Same read-out and setting: the same measure for `CCOc1cccc(/C(O)=C2/C(=O)C(=O)N(CCOC)C2c2ccncc2)c1` (stereo not drawn): -3.35%.
On to `Cc1csc(NC(=O)C2CCN(S(=O)(=O)c3ccccc3)CC2)n1`, for which the “activation” value is -2.06%.
With `c1cnc(Nc2nc(-c3ccc4ccccc4c3)cs2)nc1`, the Potency is 0.282 µM (active).
Turning to `CC(=O)Nc1ccc(NC(=S)NC(=O)/C=C/c2ccccc2)cc1`, the “activation” value was -7.81%.
On the same count and under the same terms, the same measure for `Cc1cc(C)nc(Nc2ncn[nH]2)n1`: 0.165%.
As for `CN(Cc1ccccc1)C(=O)c1ccc(COc2ccccc2)cc1`, the “activation” value is -4.73%.
Still for that read-out and setting: to `Cc1nc(N2CCCCC2)sc1C=O` belongs 0.38%; to `CCN(CC)c1ccc(C(=O)N/N=C/c2ccc(N3CCOCC3)cc2)cc1`, -0.358%; to `Cc1nnc(SCc2nc3ccccc3nc2C)s1`, 0.203%.
Still for that read-out and setting: the same measure for `O=C(O)c1ccc2c(c1)C(=O)N(c1ccc(/C=C/C(=O)c3ccccc3)cc1)C2=O`: 4.16%.
For the molecule `CCOc1ccc(N/C=C/C(=O)c2ccccc2)cc1`, the Potency was 0.316 µM (active).
For the molecule `O=C(Nc1ccc2oc(-c3ccc4ccccc4c3)nc2c1)c1cccs1`, the Potency was 0.891 µM (active).
For `COc1ccc(S(=O)(=O)Nc2cc(C)on2)cc1NC(C)=O`, the “activation” value was -2.61%.
As to `O=S(=O)(c1cccs1)N1CCN(CCOc2ccccc2)CC1`, the “activation” value was 1.21%.
Same read-out and setting: to `O=C(COC(=O)c1c(Cl)cccc1Cl)Nc1cccc(S(=O)(=O)NC2=NCCCCC2)c1` belongs 0.228%.
On the same count and under the same terms, to `COc1ccc(Cc2nnc(N/N=C/c3ccccc3O)[nH]c2=O)cc1OC` belongs -20.3%; to `COc1ccccc1C(=O)NCC(=O)OCC(=O)Nc1nnc(-c2ccccc2)o1`, -2.61%; to `O=C(COC(=O)c1cc(S(=O)(=O)N2CCOCC2)ccc1Cl)NCCc1ccccc1`, 1.28%.
Still for that read-out and setting: to `Cc1nc(C)c(C(=O)Nc2ccc(C)c(F)c2)o1` belongs 9.51%; to `Cc1cccc(NC(=O)NC(=S)NC(=O)c2ccccc2)c1`, 2.7%.
On to `Cc1ccc2c(c1)C1CN(C)CCC1N2S(=O)(=O)c1cccc(F)c1` (stereo not drawn), for which the “activation” value is 0.736%.
As for `CCOC(=O)N1CCC(NC(=O)CCc2ccccc2)CC1`, the “activation” value is -2.93%.
As for `CC1CCCN(c2ccc(C(=O)NCCc3ccccc3)cn2)C1` (stereo not drawn), the Potency was 3.16 µM (active).
With `O=c1c2cc(-c3ccccc3)sc2nc2n1N=C(c1cccs1)CS2`, the Potency is 3.16 µM (active).
Turning to `Cc1ccc(SCCSc2ncccn2)cc1`, the Potency is 1.26 µM (active).
On to `O=C(CCNS(=O)(=O)c1ccc(Br)cc1)NCC1CCCO1` (stereo not drawn), for which the “activation” value is -0.538%.
On the same count and under the same terms, to `O=C(COC(=O)c1ccccc1Cl)NC1CCCCCCC1` belongs -2.13%.
Take `COc1ccc(NS(=O)(=O)c2ccc3oc(SCC(N)=O)nc3c2)cc1`: the “activation” value was -1.37%.
The same measure, in the same setting: the same measure for `Cc1ccccc1CSCC(=O)NC(=O)NC(C)(C)C`: -3.16%.
